In PubChem BioAssay:
Values joined by “and” are separate entries in the source; they are usually repeats but may differ in a detail not shown here. Identical values can stand only once. Results filed as inconclusive are left out. Active and inactive are the calls of the source.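 Rule for the calls, unless noted: active = normalized viability below 100% at a tested concentration; inactive = the rest.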

Assays:
[1] = growth inhibition of DIPG glioma cells, dose response, cell-based, SU-DIPG-XIII, MIPE5.0, CellTiter-Glo, qHTS (AID 1347064; cut-off not given, nearly all actives have AC50 up to about 23 µM;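 for AC50: cells exposed to compound for 48 hours before the viability read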); settings: SU-DIPG-XIII viability, CellTiter-Glo ATP luminescence
[2] = growth inhibition of DIPG glioma cells, dose response, cell-based, SU-DIPG-IV, MIPE4.0, CellTiter-Glo, qHTS (AID 1347063; cut-off not given, nearly all actives have AC50 up to about 30 µM;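 note: compound exposure lasted 48 hours before the viability readout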); settings: SU-DIPG-IV viability, CellTiter-Glo ATP luminescence
[3] = viability loss in pontine glioma line – cell-based, SU-DIPG-XXV, MIPE5.0, CellTiter-Glo, qHTS, dose response (AID 1347065; cut-off not given, nearly all actives have AC50 up to about 26 µM;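 note: cells exposed to compound for 48 hours before ATP readout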); settings: CellTiter-Glo ATP luminescence
[4] = SU-DIPG-VI glioma cell viability, MIPE4.0 library, CellTiter-Glo luminescence, qHTS (AID 1347066; cut-off not given, nearly all actives have AC50 up to about 30 µM;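 note: cells exposed to compound for 48 hours before readout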); settings: CellTiter-Glo ATP luminescence
[5] = JHH-DIPG-1 glioma cell viability, MIPE5.0 library, CellTiter-Glo luminescence, qHTS (AID 1347067; cut-off not given, nearly all actives have AC50 up to about 26 µM;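 note: cells exposed to compound for 48 hours before readout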); settings: JHH-DIPG-1 glioma viability, CellTiter-Glo ATP luminescence
[6] = SU-DIPG-XXV glioma cell viability, MIPE5.0 library, qHTS (AID 1347068; cut-off not given, nearly all actives have IC50 up to about 30 µM;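 for IC50: cells exposed to compound for 48 hours before viability readout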)
[7] = modifiers of HSF1 nuclear foci, imaging, Selleck Cancer Library (AID 1347162; in the data active = plate-normalised HSF1 focus index below about 0.46); settings: human cells, at 10 µM; SSMD: measured here: HSF1 foci SSMD mean; cell count: measured here: cell number; plate-normalised HSF1 focus index: stronger effect = lower value
[8] = ovarian cancer cell viability with rucaparib, profiling panel, oncology-focused library, rucaparib conditional (AID 1508598); settings: patient-derived ovarian cancer cells, CellTiter-Glo viability, 144 h, stronger effect = lower value
[9] = circadian clock period modulators, cell-based, LOPAC library, luminescence reporter (AID 2774; call rule not given here;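 note: values are relative to mean of DMSO wells on each plate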); settings: circadian reporter cells, at 7 µM, actives lie on both sides
[10] = test system: Hepatitis C virus NS3 helicase; assay: HCV NS3 helicase inhibitors, primary screen, biochemical, fluorescence polarization, LOPAC1280 library (AID 687035; in the data active = inhibition above about 37%); settings: Purified HCV NS3 helicase, Cy5-dT15 ssDNA binding fluorescence polarization; stronger effect = higher value; concentration not given here
[11] = Cy5 fluorescence quenching or enhancement artefacts, artefact control for HCV NS3 helicase inhibitor project, biochemical, LOPAC1280 (AID 687037; call rule not given here); settings: Cy5-DNA-NS3h complex fluorescence interference counterscreen
[12] = sensitizers of A549 cells to miR-34 induction, primary screen, imaging, A549 dox-inducible miR-34, nuclei and caspase counts (AID 1347080;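 active = compounds whose cell count with miR-34 switched on is under 0.7 times the count with it off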); settings: A549 miR-34 inducible, Hoechst nuclei count, 48 h
[13] = inhibitors of Cryptococcus chitosan production, flow cytometry, Cibacron Brilliant Red staining (AID 1347148; call rule not given here;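 note: compound exposure lasted three days at 37 degrees C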); settings: Cryptococcus neoformans chitosan, stronger effect = lower value; at 10 µM unless noted
[14] = phospholipid biosynthesis inhibitors in animal cells, primary screen, cell-based, LOPAC library, screen 4 (AID 1347384; call rule not given here); settings: phospholipid biosynthesis inhibition screen, at 10 µM
[15] = viability rescue of complex I mutant cybrids, primary screen, cell-based, galactose medium, ATP luminescence (AID 1645843;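 active = z-score of at least 1.8 in each of two replicates, scored against plate mean and spread of sample wells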;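 note: positive z means more ATP and so rescue of galactose-driven cybrid death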); settings: complex I mutant cybrid cells, 72 h, stronger effect = higher value
[16] = molecular target: NAD(+) hydrolase SARM1 (Homo sapiens) (UniProt Q6SZW1); assay: SARM1 TIR NADase inhibitors, cell lysate, NAD-Glo luminescence (AID 1508614;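 active = compound whose remaining NAD level is above about 45 nM, limit read from the data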;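 note: higher remaining NAD means stronger inhibition of SARM1 NADase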); settings: SAM-TIR HEK293T lysate NADase, at 1 µM, stronger effect = higher value
Chain of NAD(+) hydrolase SARM1 (Homo sapiens) (Q6SZW1 whole entry, looked up): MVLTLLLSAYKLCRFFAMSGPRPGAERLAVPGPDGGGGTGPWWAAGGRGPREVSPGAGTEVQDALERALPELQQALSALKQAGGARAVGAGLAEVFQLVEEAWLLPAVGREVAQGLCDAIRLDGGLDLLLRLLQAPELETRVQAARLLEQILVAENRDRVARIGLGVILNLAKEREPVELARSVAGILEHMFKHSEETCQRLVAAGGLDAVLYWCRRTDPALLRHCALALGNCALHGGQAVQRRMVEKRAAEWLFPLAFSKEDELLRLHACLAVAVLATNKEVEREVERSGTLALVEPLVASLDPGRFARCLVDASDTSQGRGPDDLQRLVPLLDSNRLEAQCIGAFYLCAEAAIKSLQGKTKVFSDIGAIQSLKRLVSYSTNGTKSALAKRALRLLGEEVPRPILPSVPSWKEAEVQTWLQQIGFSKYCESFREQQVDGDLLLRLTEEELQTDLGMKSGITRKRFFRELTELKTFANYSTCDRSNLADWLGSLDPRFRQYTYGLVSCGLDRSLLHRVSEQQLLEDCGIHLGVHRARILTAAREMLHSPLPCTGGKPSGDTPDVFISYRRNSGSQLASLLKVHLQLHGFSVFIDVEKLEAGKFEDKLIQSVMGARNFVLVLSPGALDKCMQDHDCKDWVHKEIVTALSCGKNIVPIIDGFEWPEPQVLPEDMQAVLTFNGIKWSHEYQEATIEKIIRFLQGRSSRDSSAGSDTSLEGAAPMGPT

C[C@@H]1CCNC(=O)c2cc3ccc(C(=O)Nc4nc5ccccc5n4CCCN(C)C)cc3n21
inactive: outcome [1]

C[C@]1(CO)CN(c2cc(C(=O)Nc3ccc4c(c3)-c3c(c(C(N)=O)nn3-c3ccc(F)cc3)CC4)c(Cl)cn2)C[C@@]1(C)CO
active: AC50 [2] 2.09 µM

CN(C)CC[C@H](CSc1ccccc1)Nc1ccc(S(=O)(=O)NC(=O)c2ccc(N3CCN(Cc4ccccc4-c4ccc(Cl)cc4)CC3)cc2)cc1[N+](=O)[O-]
6950: cell count [7]
-3.9: SSMD [7]
active: AC50 [2] 7.43 µM | AC50 [3] 0.934 µM | AC50 [4] 2.35 µM | AC50 [5] 16.6 µM | IC50 [6] 13.2 µM | viability ([8]; at 0.0195 µM, OCI-C5x cells, with rucaparib 10 µM, 100% = cells with rucaparib alone) 85.3% | viability ([8]; at 0.0781 µM, OCI-C5x cells, with rucaparib 10 µM, 100% = cells with rucaparib alone) 79.6% | viability ([8]; at 0.0781 µM, OCI-P5x cells, without rucaparib) 99.6% | viability ([8]; at 0.313 µM, OCI-C5x cells, with rucaparib 10 µM, 100% = cells with rucaparib alone) 69% | viability ([8]; at 0.313 µM, OCI-C5x cells, without rucaparib) 46.2% | viability ([8]; at 0.313 µM, OCI-P5x cells, without rucaparib) 96.5% | viability ([8]; at 1.25 µM, OCI-C5x cells, with rucaparib 10 µM, 100% = cells with rucaparib alone) 62.2% | viability ([8]; at 1.25 µM, OCI-C5x cells, without rucaparib) 91.3% | viability ([8]; at 1.25 µM, OCI-P5x cells, without rucaparib) 91.4% | viability ([8]; at 5 µM, OCI-C5x cells, with rucaparib 10 µM, 100% = cells with rucaparib alone) 7.96% | viability ([8]; at 5 µM, OCI-C5x cells, without rucaparib) 22.6% | viability ([8]; at 5 µM, OCI-P5x cells, with rucaparib 20 µM, 100% = cells with rucaparib alone) 9.56% | viability ([8]; at 5 µM, OCI-P5x cells, without rucaparib) 75.3%
inactive: plate-normalised HSF1 focus index [7] 0.864 | viability ([8]; at 0.000305 µM, OCI-C5x cells, with rucaparib 10 µM, 100% = cells with rucaparib alone) 121% | viability ([8]; at 0.000305 µM, OCI-C5x cells, without rucaparib) 119% | viability ([8]; at 0.000305 µM, OCI-P5x cells, with rucaparib 20 µM, 100% = cells with rucaparib alone) 148% | viability ([8]; at 0.000305 µM, OCI-P5x cells, without rucaparib) 108% | viability ([8]; at 0.00122 µM, OCI-C5x cells, with rucaparib 10 µM, 100% = cells with rucaparib alone) 119% | viability ([8]; at 0.00122 µM, OCI-C5x cells, without rucaparib) 124% | viability ([8]; at 0.00122 µM, OCI-P5x cells, with rucaparib 20 µM, 100% = cells with rucaparib alone) 135% | viability ([8]; at 0.00122 µM, OCI-P5x cells, without rucaparib) 102% | viability ([8]; at 0.00488 µM, OCI-C5x cells, with rucaparib 10 µM, 100% = cells with rucaparib alone) 109% | viability ([8]; at 0.00488 µM, OCI-C5x cells, without rucaparib) 114% | viability ([8]; at 0.00488 µM, OCI-P5x cells, with rucaparib 20 µM, 100% = cells with rucaparib alone) 141% | viability ([8]; at 0.00488 µM, OCI-P5x cells, without rucaparib) 108% | viability ([8]; at 0.0195 µM, OCI-C5x cells, without rucaparib) 114% | viability ([8]; at 0.0195 µM, OCI-P5x cells, with rucaparib 20 µM, 100% = cells with rucaparib alone) 140% | viability ([8]; at 0.0195 µM, OCI-P5x cells, without rucaparib) 101% | viability ([8]; at 0.0781 µM, OCI-C5x cells, without rucaparib) 103% | viability ([8]; at 0.0781 µM, OCI-P5x cells, with rucaparib 20 µM, 100% = cells with rucaparib alone) 135% | viability ([8]; at 0.313 µM, OCI-P5x cells, with rucaparib 20 µM, 100% = cells with rucaparib alone) 121% | viability ([8]; at 1.25 µM, OCI-P5x cells, with rucaparib 20 µM, 100% = cells with rucaparib alone) 130%

COc1cc(N2CCC(C(N)=O)CC2)ccc1Nc1nc(N)c(Cl)c(Nc2ccccc2S(=O)(=O)C(C)C)n1
active: AC50 [2] 5.9 µM

Cc1c(C(=O)N2CCOc3ccc(-c4ccc(N)nc4)cc3C2)ccc(S(C)(=O)=O)c1F
active: AC50 [1] 2.95 µM | AC50 [3] 4.17 µM

Cc1ccc(S(=O)(=O)N[C@@H](Cc2ccccc2)C(=O)CCl)cc1
inactive: period change [9] -0.14 h | inhibition [10] -4% | fluorescence ratio (interference) [11] 1 | fold change ([12]; stronger effect = lower value, cell number ratio, induced over uninduced) 1.17 and 1.22 | fold fluorescence [13] 6.27 [at 142.1 µM] | outcome [14] | z-score [15] -1.34
1870 and 962: cell count ([12]; measured here: total cells with miR-34 induction, stronger effect = lower value)
active: AC50 [2] 18.7 µM | AC50 [3] 18.6 µM | AC50 [4] 20.9 µM | AC50 [5] 23.5 µM
0.738 and 0.849: fold change ([12]; measured here: relative caspase fold change +Dox/-Dox)
1600 and 786: cell count ([12]; measured here: total cells without miR-34 induction)

CO/N=C(/C(=O)N[C@@H]1C(=O)N2C(C(=O)O)=C(CSC(=O)c3ccco3)CS[C@H]12)c1csc(N)n1
inactive: remaining NAD [16] 10 nM
active: AC50 [2] 23.5 µM

N#Cc1ccc(Oc2ccc3c(c2)COB3O)cc1
inactive: outcome [2] | outcome [1] | outcome [3] | outcome [4] | outcome [6]

COC[C@H](c1ccc(C(F)(F)F)cc1)N1CCN(C2(C)CCN(C(=O)c3c(C)ncnc3C)CC2)C[C@H]1C
inactive: outcome [4]
active: AC50 [2] 11.8 µM
